# Source: the supplement of paper PMC12532568
# Counter-ions that a name gives are not always drawn.
# Tested on: Danio rerio larvae Tg(actc1b:ZsGreen-LC3), 3 dpf
# Test: LC3 puncta relative area vs vehicle, with NH4Cl (autophagic flux) (log2 fold change); higher = more autophagy
# Conditions: 10 µM; treatment time 16 h; NH4Cl: + 100 mM, 4 h
# Procedure: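 Transgenic Tg(actc1b:ZsGreen-map1lc3) zebrafish larvae (2 dpf) were treated for 16 h with Tocris library compounds at 10 µM (n = 12 larvae per compound). Skeletal-muscle LC3 puncta area relative to body area was measured by high-content confocal imaging before and after 4 h of 100 mM NH4Cl (autophagic flux), normalised to vehicle (DMSO), and reported as log2 fold change.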
row,SMILES,LC3 puncta (log2)
1,C=CCN1CC[C@]23c4c5ccc(O)c4O[C@H]2C(=O)CC[C@@]3(O)[C@H]1C5 [Naloxone hydrochloride],0.232
2,Fc1ccc(C(OCCN2CCN(C/C=C/c3ccccc3)CC2)c2ccc(F)cc2)cc1,0.995
3,NCC(CS(=O)(=O)O)c1ccc(Cl)cc1 (stereo not given) [Saclofen],-0.0138
4,COc1ccc(CNC(=O)/C=C/c2ccc3[nH]cc(CCN(C)C)c3c2)cc1,0.115
5,OC1CCCCC1N1CCC(c2ccccc2)CC1 (stereo not given) [(?)-Vesamicol hydrochloride],0.751
6,Oc1ccc2c3c1O[C@H]1c4c(c5ccccc5n4Cc4ccccc4)C[C@@]4(O)C(C2)N(CC2CC2)CC[C@]314 [N-Benzylnaltrindole hydrochloride],0.945
7,CC(CN)CC(=O)O (stereo not given) [3-Methyl-GABA],0.425
8,N=C(N)NN [Aminoguanidine hydrochloride],0.662
9,"Cc1cc(C)cc(C(=O)OC2C[C@H]3CC[C@@H](C2)N3C)c1 (stereo not given in full) [Tropanyl-3,5-dimethylbenzoate]",0.418
10,O=c1[nH]oc2c1CCNC2 [THIP hydrochloride],0.742
11,CCCCCCC[n+]1ccc(-c2cc[n+](CCCCCCC)cc2)cc1 [DHBP dibromide],0.343
12,N[C@@H](Cn1oc(=O)[nH]c1=O)C(=O)O [L-Quisqualic acid],0.686
13,N=C(NCc1ccc(Cl)cc1)SCCCc1c[nH]cn1 [Clobenpropit dihydrobromide],0.922
14,Cc1ccc(C[N+](C)(C)C)o1 [5-Methylfurmethiodide],0.316
15,CC(C(=O)OC1CC2CCC(C1)N2C)c1ccc(Br)cc1 (stereo not given) [PG-9 maleate],0.169
16,CN1C[C@H](CNC(=O)OCc2ccccc2)C[C@@H]2c3cccc4c3c(cn4C)C[C@H]21 [Metergoline],0.408
17,Clc1cccc(SC2CCNCC2)n1 [Anpirtoline hydrochloride],0.148
18,CCCN(CCC)C1CCc2ccc(O)cc2C1 (stereo not given) [7-Hydroxy-DPAT hydrobromide],0.179
19,NC(C(=O)O)c1nn[nH]n1 (racemic) [(RS)-(Tetrazol-5-yl)glycine],0.357
20,Fc1ccc(C(OCCN2CCN(CCCc3ccccc3)CC2)c2ccc(F)cc2)cc1,0.781

row,SMILES,LC3 puncta (log2)
1,CS(=O)(=O)Nc1ccc(Cc2noc(-c3ccc4[nH]cc(CCN)c4c3)n2)cc1,0.382
2,"CC(=O)N1CC[N+](C)(C)CC1 [4-Acetyl-1,1-dimethylpiperazinium iodide]",0.151
3,Cc1[nH]c2ccc(O)cc2c1CCN [2-Methyl-5-hydroxytryptamine hydrochloride],0.337
4,CCCN[C@@H]1CCc2c(OC)cccc2[C@@H]1C [(+)-AJ 76 hydrochloride],0.353
5,S=C=Nc1cccc(C2(N3CCCCC3)CCCCC2)c1 [Metaphit],0.576
6,CCC(Oc1ccc(Cl)cc1)C(=O)OC1C[C@H]2CC[C@@H](C1)N2C (stereo not given in full) [SM-21 maleate],0.294
7,c1ccc(CCCCN2CCC(c3ccccc3)CC2)cc1 [4-PPBP maleate],0.486
8,CC(=O)NCCc1c[nH]c2ccccc12 [N-Acetyltryptamine],0.0329
9,O=C1CCCN1CC#CCN1CCCC1 [Oxotremorine sesquifumarate],0.192
10,O=C(Cc1ccc(Cl)c(Cl)c1)N1CCCCC1CN1CCCC1 (stereo not given),0.493
11,Cc1onc(O)c1CC(N)C(=O)O (racemic),0.2
12,C(=C\c1ccccc1)/CN1CCN(CCOC(c2ccccc2)c2ccccc2)CC1,0.791
13,NCCc1c[nH]c2ccc(C(N)=O)cc12 [5-Carboxamidotryptamine maleate],0.571
14,C=CCN1C[C@H](C)N([C@H](c2ccc(C(=O)N(CC)CC)cc2)c2cccc(OC)c2)C[C@H]1C,0.846
15,CN(C(=O)Cc1ccccc1)C(CN1CCCC1)c1ccccc1 (stereo not given) [N-MPPP Hydrochloride],0.566
16,O=C(O)/C=C/CO [trans-4-Hydroxycrotonic acid],0.0547
17,CCCN(CCC)C1CCc2cccc(O)c2C1 (stereo not given) [8-Hydroxy-DPAT hydrobromide],0.325
18,CCCN(CCC)[C@@H]1CCc2c(OC)cccc2[C@@H]1C [(+)-UH 232 maleate],0.738
19,c1ccc2c(c1)OCC(C1=NCCN1)O2 (stereo not given) [Idazoxan hydrochloride],0.662
20,Oc1ccc2c3c1O[C@H]1c4[nH]c5ccccc5c4C[C@@]4(O)[C@@H](C2)N(CC2CC2)CC[C@]314 [Naltrindole hydrochloride],0.551
